# Laboratory results from PubChem BioAssay AID1347156 (National Center for Advancing Translational Sciences (NCATS), 2019).
# Results filed as inconclusive are left out. Calls of active or inactive are those of the source. The call rests on the fitted dose curve; in most records, active means well fitted cell-killing curve with a large enough effect; inconclusive means small, poorly fitted or top-dose-only effect; inactive means flat fitted curve, though single readings scatter.
# Experiment: DAPI mCherry counterscreen qHTS for Zika virus inhibitors; further: nearly all actives have a fitted effect of over 55% in size
# Conditions: Vero cells, DAPI nuclear count cytotoxicity, imaging 48-72 h, infected with Zika reporter virus, MOI 1; series mostly up to 32.6 µM
# How it was run: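 Imaging read-out after fixation and Hoechst nuclear staining: percent infection from mCherry-positive cells (above 3 SD of negative controls) and nuclear counts. Setup: Vero cells pre-plated overnight, compound added, infected with ZIKV-mCherry (MOI 1), 48-72 hrs, 37 degrees C.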
# Potency means the concentration at half of the fitted maximal effect.
row,SMILES,Potency
1,COc1cc(C(=O)NS(=O)(=O)c2ccccc2C)ccc1Cc1cn(C)c2ccc(NC(=O)OC3CCCC3)cc12,35.5 µM (active)
2,Nc1cc(N)c(N=Nc2ccc(S(=O)(=O)Nc3nccs3)cc2)cc1N=Nc1ccc(S(=O)(=O)Nc2nccs2)cc1,inactive
3,Cc1ccccc1NC(=O)Nc1ccc(CN2C(=O)N([C@@H](CC(C)C)C(=O)N[C@@H](CC(=O)O)c3ccccc3)C(=O)C2(C)C)cc1,7.08 µM (active)
4,Cc1nc(N=Nc2ccc(S(=O)(=O)O)cc2S(=O)(=O)O)c(COP(=O)(O)O)c(C=O)c1O,inactive
5,CN(C)CC[C@H](CSc1ccccc1)Nc1ccc(S(=O)(=O)NC(=O)c2ccc(N3CCN(Cc4ccccc4-c4ccc(Cl)cc4)CC3)cc2)cc1[N+](=O)[O-],5.01 µM (active)
6,C/C(=C\c1ccc(C(=O)O)cc1)c1ccc2c(c1)C(C)(C)CCC2(C)C,20 µM (active)
7,O=C(COc1ccccc1C(=O)OCC(=O)Nc1cccc2ccccc12)Nc1ccc(Br)cc1,inactive
8,O=C(Nc1ccccc1)c1ccc2c(O)c(S(=O)(=O)c3ccc(Cl)cc3)c(=O)[nH]c2c1,inactive
9,O=c1c(O)c(-c2ccc(O)cc2O)oc2cc(O)cc(O)c12,inactive
10,O=C(O)c1c(Sc2ccccc2)c2cc(Cl)ccc2n1Cc1ccc(Cl)cc1,12.6 µM (active)
11,CCCCCCOc1cc2c(cc1N(C)c1ncc(C(=O)O)cn1)C(C)(C)CCC2(C)C,22.4 µM (active)
12,COc1cc(Nc2nc3ccccc3nc2NS(=O)(=O)c2ccc(NC(=O)c3ccc(OC)c(C)c3)cc2)cc(OC)c1,6.31 µM (active)
13,CC1CCN(C(c2ccc(F)cc2)c2ccc(C(C)C(=O)O)cc2-c2ccc(C(F)(F)F)cc2)CC1 (configuration not stated),8.91 µM (active)
14,O=C(O)C(Cc1cc(I)c(O)c(I)c1)c1ccccc1 (configuration not stated),4.47 µM (active)
15,Oc1c(Cl)cc(Cl)c(Cl)c1Cc1c(O)c(Cl)cc(Cl)c1Cl,31.6 µM (active)
16,Nc1ncnc2c1ncn2[C@@H]1O[C@H](CSCC[C@H](N)C(=O)O)[C@@H](O)[C@H]1O,inactive

row,SMILES,Potency
1,CCC(=O)O[C@H]1[C@H](O[C@@H]2[C@@H](C)[C@H](O[C@H]3C[C@@](C)(OC)[C@@H](O)[C@H](C)O3)[C@@H](C)C(=O)O[C@H](CC)[C@@](C)(O)[C@H](O)[C@@H](C)C(=O)[C@H](C)C[C@@]2(C)O)O[C@H](C)C[C@@H]1N(C)C,35.5 µM (active)
2,N#CC1C(=O)Nc2scc(-c3ccc(-c4ccccc4O)cc3)c2C1=O (configuration not stated),8.91 µM (active)
3,O=S(=O)(Nc1ccc(O)c(Sc2nc3ccccc3s2)c1)c1cc(Cl)ccc1Cl,35.5 µM (active)
4,Nc1ncnc2c([C@@H]3N[C@H](CO)[C@@H](O)[C@H]3O)c[nH]c12,inactive
5,O=C(O)c1cc(N(Cc2ccc(C3CCCCC3)cc2)C(=O)c2ccc(Oc3ccccc3)cc2)ccc1O,35.5 µM (active)
6,Cc1c(Cl)cccc1NS(=O)(=O)c1ccc(NS(=O)(=O)c2ccc3c(c2)OCCO3)cc1,31.6 µM (active)
7,Cc1cc(NC(=O)c2ccc(Cl)c(Cl)c2)ccc1-c1cc2ccccc2oc1=O,15.8 µM (active)
8,CCN(Cc1cccc(S(=O)(=O)O)c1)c1ccc(C(=C2C=CC(=[N+](CC)Cc3cccc(S(=O)(=O)O)c3)C=C2)c2ccccc2S(=O)(=O)[O-])cc1,inactive
9,CCC(C)CCCCC(=O)NC(CCNCS(=O)(=O)O)C(=O)NC(C(=O)NC(CCNCS(=O)(=O)O)C(=O)NC1CCNC(=O)C(C(C)O)NC(=O)C(CCNCS(=O)(=O)O)NC(=O)C(CCNCS(=O)(=O)O)NC(=O)C(CC(C)C)NC(=O)C(CC(C)C)NC(=O)C(CCNCS(=O)(=O)O)NC1=O)C(C)O (configuration not stated),inactive
10,CC1(C)CCC(C)(C)c2cc3c(cc21)Sc1ccccc1N=C3c1ccc(C(=O)O)cc1,8.91 µM (active)
11,CC(C)C1=CCC(C)(O)C(OC2OC(CO)C(O)C(O)C2O)C1 (configuration not stated),inactive
12,Cc1cc(C)c2c(c1)C(N(Cc1cc(C(F)(F)F)cc(C(F)(F)F)c1)c1nnn(C)n1)CCCN2CC1CCC(C(=O)O)CC1 (configuration not stated),35.5 µM (active)
13,COc1ccc(NS(=O)(=O)c2ccc3c(c2)[C@H]2C=CC[C@H]2[C@@H](c2ccc(C(=O)O)cc2)N3)cc1,inactive
14,COc1cc(/C=C(\C#N)C(=O)Nc2nnc(C(F)(F)F)s2)ccc1OCc1ccc(C(F)(F)F)cc1C(F)(F)F,7.08 µM (active)
15,Cc1c(C2(c3cc(C(C)C)c(O)c(Br)c3C)OS(=O)(=O)c3ccccc32)cc(C(C)C)c(O)c1Br,inactive
16,Cc1cc(C(C#N)c2ccc(Cl)cc2)c(Cl)cc1NC(=O)c1cc(I)cc(I)c1O (configuration not stated),8.91 µM (active)
